SMILES strings stand for the structures. Screen size: about 59,000 compounds; about 6,500 (11%) were called active. About 15% were inconclusive and are not listed. No stated cut-off is given here; in the data, active means max dye-equivalent concentration above about 10 nM; inconclusive means mostly about 1.1 nM to 9.6 nM; inactive means weaker than that. Only a selection was taken, and actives are over-represented in it overall.

The experiment is described as follows: qHTS Assay for Spectroscopic Profiling in A350 Spectral Region. The settings on record: Compound autofluorescence, 340/450 nm, Alexa 350 dye-equivalents; active compounds read high. On the technique in general: Quantitative high-throughput screening tests each substance at several concentrations.
For `O=C(Nc1ncccn1)c1cccs1`, the max dye-equivalent concentration entry was “inactive”.
As to `C=CCNc1nnc(C)c2ccccc12`, the max dye-equivalent concentration result was “inactive”.
Consider `CCOC(=O)COc1ccc(Cl)cc1C1NC(=O)NC(C)=C1C(C)=O` (stereo not drawn), for which the max dye-equivalent concentration entry is “inactive”.
Regarding `COc1ccc(OC)c(S(=O)(=O)Nc2ccccc2F)c1`, the max dye-equivalent concentration is 75 nM (active).
As to `O=C(Nc1cccc(NC(=O)N2CCN(c3ccccc3)CC2)c1)N1CCN(c2ccccc2)CC1`, the max dye-equivalent concentration entry was “inactive”.
Regarding `O=S(=O)(O)c1nc2ccccc2n1Cc1ccc(Cl)cc1Cl`, the max dye-equivalent concentration entry was “inactive”.
On to `CCc1ccc2oc(-c3ccc(N)cc3)nc2c1`, for which the max dye-equivalent concentration is 140 nM (active).
The same measure for `Cc1ccccc1CSc1nnc(-c2ccccn2)n1N`: “inactive”.
As for `COc1ccc(Cl)cc1NC(=O)C1CC(=O)N(c2ccc(F)cc2)C1` (stereo not drawn), the max dye-equivalent concentration entry is “inactive”.
For the molecule `CC(CN1CCCCC1)OC(=O)c1ccccc1Cl` (stereo not drawn), the max dye-equivalent concentration entry is “inactive”.
`O=C(Oc1ccc2c(c1)CCC2)N1CCOCC1`: the max dye-equivalent concentration result was “inactive”.
In the case of `Cc1cccc2cc(C#N)c(N3CCCC3)nc12`, the max dye-equivalent concentration was 37 nM (active).
On to `CSc1nc(N)c(C#N)c(-c2ccccc2Cl)c1C#N`, for which the max dye-equivalent concentration entry was “inactive”.
On to `O=C(Nc1c(Cl)cccc1Cl)C1CCC1`, for which the max dye-equivalent concentration result is “inactive”.
In the case of `FC(F)(F)c1ccccc1-c1nc(-n2ccnc2)c2ccccc2n1`, the max dye-equivalent concentration entry was “inactive”.
For the molecule `CN1CCN(C(=O)C2C3C=CC(C3)C2C(=O)O)CC1` (stereo not drawn), the max dye-equivalent concentration entry is “inactive”.
With `Cc1ccc(C(=O)NCC(=O)O)cc1S(=O)(=O)N1CCCCC1`, the max dye-equivalent concentration entry was “inactive”.
With `O=C(Cn1c(-c2ccc(Cl)cc2)noc1=O)N1CCN(c2ccccc2F)CC1`, the max dye-equivalent concentration result is “inactive”.
In the case of `C=CCn1c(SCc2nnc(-c3ccccc3)o2)nnc1C(O)c1ccccc1` (stereo not drawn), the max dye-equivalent concentration entry was “inactive”.
The same measure for `Cc1cccc(CNc2ccnc(-c3cccnc3)n2)c1`: “inactive”; for `O=c1c(CCc2ccccc2)nc2cncnc2n1C1CC1`: “inactive”; for `CCC(c1nnnn1Cc1ccco1)N(Cc1cc2cc(OC)ccc2[nH]c1=O)C1CCCCC1` (stereo not drawn): 21 nM (active).
As to `CN1CCC2(CC1)NC(=O)NC2=O`, the max dye-equivalent concentration entry is “inactive”.
Regarding `CC(CCO)Nc1nc2c([nH]1)c(=O)n(C)c(=O)n2C` (stereo not drawn), the max dye-equivalent concentration result is “inactive”.
`COc1ccc2[nH]c3cc4c(=O)c5cc(OC)ccc5[nH]c4cc3c(=O)c2c1`: the max dye-equivalent concentration entry was “inactive”.
As for `CC(C)NS(=O)(=O)c1ccc(OCC(=O)Nc2ccc3c(c2)OCCO3)cc1`, the max dye-equivalent concentration entry is “inactive”.
The same measure for `CN1C(=O)c2ccc(NC(=O)c3c(F)c(F)c(F)c(F)c3F)cc2C1=O`: 110 nM (active).
Turning to `CC(C)C(=O)N1CCN(CCN=CC2=C(O)CC(c3ccco3)CC2=O)CC1` (stereo not drawn), the max dye-equivalent concentration entry is “inactive”.
In the case of `Cc1cc(C(=O)COC(=O)CCCN2C(=O)c3ccccc3C2=O)c(C)n1C`, the max dye-equivalent concentration result is “inactive”.
Take `O=C(c1cnccn1)N1CCC2(CCCN(Cc3ccccc3)C2)CC1`: the max dye-equivalent concentration entry is “inactive”.
For the molecule `C[C@@H](Nc1nc(-c2ccccc2)nc2c1oc1ccccc12)C(=O)O`, the max dye-equivalent concentration entry was “inactive”.
As for `O=C(CSc1nnc(-c2ccco2)n1CC1CCCO1)c1ccccc1` (stereo not drawn), the max dye-equivalent concentration entry is “inactive”.
For the molecule `CCOC(=O)c1c(C)[nH]c(C(=O)NCc2ccccc2OC)c1C`, the max dye-equivalent concentration result was “inactive”.
As to `CCCCOc1ccc(C(C)(O)CCN2CCOCC2)cc1` (stereo not drawn), the max dye-equivalent concentration entry is “inactive”.
Regarding `CC(C)C(c1nnnn1Cc1ccccc1)N1CCC(C(N)=O)CC1` (stereo not drawn), the max dye-equivalent concentration entry was “inactive”.
For `Cc1ccc(NC(=O)c2nc[nH]c2C(=O)N2CCCCC2)c(C(=O)c2ccccc2)c1`, the max dye-equivalent concentration entry is “inactive”.
Turning to `O=C(Cn1cnc2c(cnn2-c2ccccc2)c1=O)NCc1ccccc1`, the max dye-equivalent concentration entry was “inactive”.
As for `CCN1CCN(C(=O)CN(C)S(=O)(=O)c2ccc(OC)cc2)CC1`, the max dye-equivalent concentration result was “inactive”.
The same measure for `O=C(Nc1cc(N2CCOCC2)ncn1)NC1(C(F)(F)F)Oc2ccc(Cl)cc2O1` (stereo not drawn): “inactive”; for `COc1cc(-c2nc(S(=O)(=O)c3ccc(Cl)cc3)c(N(C)C)o2)cc(OC)c1OC`: “inactive”; for `COc1ccc(S(=O)(=O)N(CCCN2CCCC2=O)Cc2cc3c(C)ccc(C)c3[nH]c2=O)cc1`: 13 nM (active).
In the case of `COc1ccccc1OCCC(=O)OCC(=O)NC(=O)NC(C)(C)C`, the max dye-equivalent concentration result was “inactive”.
With `CCOC(=O)c1csc(NC(=O)c2ccc(S(=O)(=O)N3CCCC3)cc2)n1`, the max dye-equivalent concentration result was “inactive”.
For `CCOC(=O)c1sc(/N=C/Nc2nc(C)c(C(=O)OCC)s2)nc1C`, the max dye-equivalent concentration was 10 nM (active).
On to `CC(=O)c1ccc(-n2nnnc2SCC(=O)N2CCN(C(=O)c3ccco3)CC2)cc1`, for which the max dye-equivalent concentration entry was “inactive”.
Consider `Cc1c(O)c(Br)c(C)c(O)c1Br` (tested in a mixture with another compound), for which the max dye-equivalent concentration entry was “inactive”.
For `Cc1ccc(NC(=O)CCN2CCc3ccccc3C2)cc1` the value was “inactive”; for `CCOc1ccc(N=NS(=O)(=O)O)cc1`, “inactive”.
As to `COc1ccc(CC(=O)Nc2ccc(-c3nnc(-c4ccc(C)cc4)o3)cc2)cc1`, the max dye-equivalent concentration entry is “inactive”.
`COc1ccc(CC(=O)Nc2c3c(nn2-c2cccc(Cl)c2)CS(=O)C3)cc1` (stereo not drawn): the max dye-equivalent concentration entry is “inactive”.
The same measure for `O=C(Cn1cc(C(=O)c2cccs2)c2ccccc21)NCc1cccs1`: 25 nM (active).
On to `CCOc1ccc2c(c1)cc(CN(C(=O)CC)C1CCCCC1)c1nnnn12`, for which the max dye-equivalent concentration result was “inactive”.
As to `CCOc1ccccc1N(CC(=O)NC1CCCCC1)C(=O)CCCC(=O)Nc1ccccn1`, the max dye-equivalent concentration result is “inactive”.
Take `CN1CCN(CC(O)COCc2ccc3c(c2)OCO3)CC1` (stereo not drawn): the max dye-equivalent concentration entry was “inactive”.
As to `CCOCCN(C=O)c1cccc(OC)c1`, the max dye-equivalent concentration result is “inactive”.
With `O=C(Nc1cccc(C(=O)N2CCCC2)c1)c1ccccc1`, the max dye-equivalent concentration result is “inactive”.
On to `CN(C)CCCn1c(N)c(C#N)c2nc(C#N)c(C#N)nc21`, for which the max dye-equivalent concentration was 620 nM (active).
The same measure for `O=C(CSc1nnc(-c2ccccn2)n1-c1ccccc1)Nc1ccc2c(c1)OCO2`: “inactive”; for `Cc1nn(Cc2ccccc2)c(Cl)c1C(=O)OC1CCOC1=O` (stereo not drawn): “inactive”.
With `CC(=O)N1CCC2(CCCN(Cc3ccccc3)C2)CC1`, the max dye-equivalent concentration entry is “inactive”.
As to `CCCCc1cc(=O)oc2cc(C)cc(OCc3nn[nH]n3)c12`, the max dye-equivalent concentration is 77 nM (active).
The same measure for `CCOC(=O)CNC(=O)CSc1nnc(COc2ccc(Cl)cc2)n1CC`: “inactive”.
For the molecule `Cc1cc(N2CCCC2=O)cc(C)c1S(N)(=O)=O`, the max dye-equivalent concentration entry was “inactive”.
On to `COc1ccc2[nH]cc(CCNc3cc(-c4ccccc4CN(C)C)ncn3)c2c1`, for which the max dye-equivalent concentration result is “inactive”.
Consider `Cc1nc2nc[nH]n2c(=O)c1NC(=O)c1cccc(OCC(C)C)c1`, for which the max dye-equivalent concentration entry was “inactive”.
For `COc1ccccc1N1CCN(C(=O)c2ccc(S(=O)(=O)N3CCCCC3)cc2)CC1` the value was “inactive”; for `CN(C(=O)COc1ccccc1)c1nnc(-c2ccncc2)s1`, “inactive”.
For the molecule `COc1c(C(=O)N2CCCC2)ccc2ccccc12`, the max dye-equivalent concentration result is “inactive”.
For `COc1ccc(C(=O)CSc2nnc(COc3ccccc3)n2Cc2ccco2)cc1` the value was “inactive”; for `COc1ccccc1CNc1ncncc1-c1cccc(NS(C)(=O)=O)c1`, “inactive”; for `COc1ccccc1CNCc1cccs1`, “inactive”.
As for `S=c1[nH]nc(SCc2ccccc2Cl)c2[nH]cnc12`, the max dye-equivalent concentration result was “inactive”.
As to `O=C(NCCCCO)C(F)(F)C(F)(F)C(F)(F)C(=O)NCCCCO`, the max dye-equivalent concentration result was “inactive”.
The same measure for `Cn1c(=O)c2c(nc(OCc3cccnc3)n2Cc2ccccc2)n(C)c1=O`: “inactive”; for `O=C(COC(=O)C12CC3CC(CC(C3)C1)C2)NCc1ccco1`: 16 nM (active); for `CC(C)N(C(=O)COC(=O)c1ccccc1C(=O)N1CCN(c2ccc(F)cc2)CC1)C(C)C`: “inactive”.
As for `CCCc1cc(=O)oc2c(C)c(O)c(CN3CCCCC3)cc12`, the max dye-equivalent concentration was 8800 nM (active).
For the molecule `O=c1[nH]c(=O)c2nc3ccccc3nc2[nH]1`, the max dye-equivalent concentration was 200 nM (active).
For `CCCCCOC(=O)C1=C(C)Nc2nnnn2C1c1ccc(OC)c(OC)c1OC` (stereo not drawn) the value was “inactive”; for `COc1ccccc1CCn1c(=O)c(-c2cn(C)c3ccccc23)nc2cncnc21`, “inactive”; for `CCCC(=O)Nc1ccc(C(=O)NCCCn2ccnc2)cc1`, “inactive”.
With `O=c1cnc2cnc(Nc3ccccc3)nc2n1Cc1ccc(F)cc1`, the max dye-equivalent concentration entry was “inactive”.
For `CCOC(=O)c1c(C)n(C)c2ccc(OC)c(NC(=O)CN3CCC4(CC3)OCCO4)c12`, the max dye-equivalent concentration result is “inactive”.
With `COc1ccc2c(=O)cc(-c3ccccc3)oc2c1O`, the max dye-equivalent concentration result is “inactive”.
Take `CC1(C)S[C@@H]2[C@@H](NC(=O)[C@@H](N)c3ccccc3)C(=O)N2[C@H]1C(=O)O`: the max dye-equivalent concentration was 44 nM (active).
For the molecule `O=C(CSc1nnc(-c2cccs2)n1-c1ccccc1)NCc1ccco1`, the max dye-equivalent concentration was 11 nM (active).
For the molecule `Nc1nc2c(ncn2[C@H]2CC[C@@H](CO)O2)c(=O)n1C(=O)c1ccccc1`, the max dye-equivalent concentration result was “inactive”.
In the case of `CSc1cccc(NC(=O)C2CCCN2S(=O)(=O)c2ccc3c(c2)CCC(=O)N3)c1` (stereo not drawn), the max dye-equivalent concentration result was “inactive”.
For `COc1ccc(OCC(=O)N2CCN(C(=O)c3cccs3)CC2)cc1`, the max dye-equivalent concentration result is “inactive”.
`O=C(c1cccc2ccccc12)N1CCN(c2ccccc2F)CC1`: the max dye-equivalent concentration entry was “inactive”.
In the case of `COc1ccc(CCn2c(-c3ccco3)nc3nc4ccccc4nc32)cc1OC`, the max dye-equivalent concentration was 11 nM (active).
Regarding `O=C(O)COc1nsnc1N1CCOCC1`, the max dye-equivalent concentration result was “inactive”.
For `CC(C)(C)OC(=O)c1c(N)n(CCCN2CCCC2=O)c2nc3ccccc3nc12` the value was 9100 nM (active).
For `CN1c2ccccc2-c2nc3ccccc3n2C1c1ccco1` (stereo not drawn), the max dye-equivalent concentration is 3400 nM (active).
In the case of `O=C(CSc1nnc(-c2cccs2)n1Cc1ccco1)c1ccc2c(c1)OCO2`, the max dye-equivalent concentration entry is “inactive”.
Turning to `C/C(O)=C\c1nc(=O)c2c(C)cc(C)nc2n1-c1ccccc1`, the max dye-equivalent concentration was 44 nM (active).
For `Cc1ccc(N2CCN(c3ccc(C)cc3)C2c2ccccn2)cc1` the value was “inactive”; for `O=S(=O)(NCCOc1cccc2cccnc12)c1ccc(F)cc1`, “inactive”; for `COCCNc1ncnc2ccc(-c3cccnc3)cc12`, “inactive”.
`C=CCNC(=O)CCCC(=O)NCC=C`: the max dye-equivalent concentration result is “inactive”.
Turning to `CCCn1c(=O)c2ccccc2n2c(SCC(=O)/C(C#N)=C(\C)N)nnc12`, the max dye-equivalent concentration entry was “inactive”.
As for `CCOC(=O)c1c(C)[nH]c(C(=O)COc2ccc3c(c2)OCO3)c1C`, the max dye-equivalent concentration result is “inactive”.
Turning to `CC(C)(C)c1nc(NCC2CCCO2)c2nnn(Cc3ccccc3)c2n1` (stereo not drawn), the max dye-equivalent concentration entry is “inactive”.
The same measure for `CC1(C)C(=O)C2(CCCCC2)C(=O)OC1c1cccs1` (stereo not drawn): “inactive”.
Consider `Fc1ccc(-c2nnc3sc(-c4ccc5c(c4)OCO5)nn23)cc1`, for which the max dye-equivalent concentration is 36 nM (active).
With `CCCCNC(=O)c1ccccc1NC(=O)c1ccccc1N(C)S(C)(=O)=O`, the max dye-equivalent concentration result is “inactive”.
As for `COC(=O)c1sc(NC(=O)c2ccc(OC)cc2OC)nc1C`, the max dye-equivalent concentration entry is “inactive”.
As to `Cc1cc(=O)oc(C)c1C(=O)Nc1cnc2ccccc2c1`, the max dye-equivalent concentration is 12 nM (active).

The values are drawn from PubChem BioAssay AID590 (National Center for Advancing Translational Sciences (NCATS), 2007).
